{"source": "ChEMBL document CHEMBL4513216", "about": "“Probing the Open Global Health Chemical Diversity Library for Multistage-Active Starting Points for Next-Generation Antimalarials” (ACS Infect Dis, 2020)", "note": "In all, about 69,000 compounds went through this assay and about 8,600 (12%) showed an effect of 50% or more. What follows is part of a selection rich in strong results, with near analogues and random picks from the rest."}
{"system": "Plasmodium berghei", "assay": "Screen against P. berghei liver stage (PbLuc), transformed with Luciferase, at 10uM", "type": "functional, HepG2", "settings": "tested at 10 uM", "units": {"INHIBITION": "%"}}
{"smiles": "CNC(=O)NC(=O)CN(Cc1ccc(C#N)cc1)Cc1cccc(F)c1", "INHIBITION": -0.85}
{"smiles": "CN(C)C[C@H]1OC[C@@H]2CCN(S(=O)(=O)c3ccc(F)cc3)C[C@@H]21", "INHIBITION": 42.7}
{"smiles": "CC(=O)c1ccc(CNC(=O)c2cc(C)nn2C)nc1C", "INHIBITION": -34}
{"smiles": "Cn1ccc2c(-c3cc(N)nc(N4CCOCC4)n3)ccnc21", "INHIBITION": 18.8}
{"smiles": "c1cc(-c2cnccn2)cc(-c2ccn(CCN3CCCC3)n2)c1", "INHIBITION": 55.1}
{"smiles": "CC(C)(C#N)C(=O)Nc1nccn1Cc1ccc(Br)cc1", "INHIBITION": 60.1}
{"smiles": "Cc1ccc(CN(C)C(=O)CN2CCOC(Cn3cccn3)C2)o1", "note": "(stereo not drawn)", "INHIBITION": 11.6}
{"smiles": "COc1cccc(C(=O)Nc2ccc(OC3CCN(C)CC3)cc2)c1", "INHIBITION": 49.2}
{"smiles": "COCCN1CCc2nc(SCc3ccc(F)cc3)[nH]c(=O)c2C1", "INHIBITION": 56.3}
{"smiles": "CNC(=O)CS(=O)(=O)Cc1cc(Cl)c2c(c1)OCCO2", "INHIBITION": 21.5}
{"smiles": "COc1cccn(CC(=O)N2CCCC3(CCCO3)CC2)c1=O", "note": "(stereo not drawn)", "INHIBITION": -2.61}
{"smiles": "Cc1nnc(C(C)N2CCc3[nH]c4ccc(Cl)cc4c3C2)o1", "note": "(stereo not drawn)", "INHIBITION": 61.3}
{"smiles": "Cc1cc(C(=O)N2C[C@H](C(C)C)[C@@H](N(C)C)C2)cs1", "INHIBITION": 47.2}
{"smiles": "Cc1sc2c(C3CCCN(S(C)(=O)=O)C3)nc(C)n2c1C", "note": "(stereo not drawn)", "INHIBITION": -22.6}
{"smiles": "CC(C)C(C(=O)N1CCC(Nc2cccnn2)CC1)n1cncn1", "note": "(stereo not drawn)", "INHIBITION": 57.2}
{"smiles": "CCCC(=O)N(CCCN1CCOCC1)c1nc2c(C)c(C)ccc2s1", "INHIBITION": 60.1}
{"smiles": "N[C@H]1CN(C(=O)c2ccc(Cl)cc2F)C[C@@H]1C1CC1", "INHIBITION": 25.7}
{"smiles": "CC(=O)N1[C@H](Cn2cncn2)C[C@@H]2CN(c3ncc(F)cn3)CC[C@@H]21", "INHIBITION": 21.3}
{"smiles": "O=C1COC2(COCCN(Cc3cccnc3)C2)CN1c1ccoc1", "note": "(stereo not drawn)", "INHIBITION": 12.2}
{"smiles": "COc1c(CNCC(O)c2ccccc2)c(C(C)C)nn1C", "note": "(stereo not drawn)", "INHIBITION": 3.73}
{"smiles": "CC1(C)CN=C(N2CCN(CC3CCCO3)CC2)S1", "note": "(stereo not drawn)", "INHIBITION": 25.5}
{"smiles": "Cc1nn(C)cc1S(=O)(=O)N[C@@H]1CCC[C@@H](n2ccnc2)[C@@H]1O", "INHIBITION": 7.19}
{"smiles": "CC(C)(C)n1cc(C2=CCN(CCc3ccccc3)CC2)cn1", "INHIBITION": 50.2}
{"smiles": "O=C1CC(c2ccc(C(=O)O)cc2)c2cnn(Cc3ccco3)c2N1", "note": "(stereo not drawn)", "INHIBITION": -8.04}
{"smiles": "CCn1cnnc1CNC(=O)N1CCN(c2nccs2)CC1", "INHIBITION": 27.8}
{"smiles": "O=C(COc1ccccc1)N1C[C@@H](O)[C@H](N2CCCC2)C1", "INHIBITION": 37}
{"smiles": "COCCCNC(=O)c1cc(C(C)C)nc(N2CCCCCC2)n1", "INHIBITION": 37.5}
{"smiles": "CN1CC(=O)N(c2cccnc2)CC12CCN(C(=O)C1CCCCC1)C2", "note": "(stereo not drawn)", "INHIBITION": 31.2}
{"smiles": "CN(C)C(=O)c1cnc2n1CCN(Cc1ccccc1)C2", "INHIBITION": 9.67}
{"smiles": "COCCOc1ccc(NC(=O)C2CC(=O)N(C3CC3)C2)cn1", "note": "(stereo not drawn)", "INHIBITION": 4.71}
{"smiles": "C1CCC(NC2CCCN(Cc3noc(C4CC4)n3)C2)C1", "note": "(stereo not drawn)", "INHIBITION": 17.3}
{"smiles": "O=C(O)[C@H]1C[C@H](C(=O)NCc2ccncc2)CN(CCC(F)(F)F)C1", "INHIBITION": -78.5}
{"smiles": "O=C(NC1CCN(c2cccc(OC(F)(F)F)c2)C1=O)C1CC1", "note": "(stereo not drawn)", "INHIBITION": 61.1}
{"smiles": "O=C1CC(c2ccccc2)c2cnn(C3CCCC3)c2N1", "note": "(stereo not drawn)", "INHIBITION": 68}
{"smiles": "COCCNS(=O)(=O)c1ccc(CNc2ncccc2C#N)cc1", "INHIBITION": 48.4}
{"smiles": "CN(CCOc1cccc(CN)c1)C1CCOCC1", "INHIBITION": 0}
{"smiles": "N#Cc1cccc(N2CC3(CCN(C(=O)c4cccnc4)C3)CC2=O)c1", "note": "(stereo not drawn)", "INHIBITION": 19.9}
{"smiles": "Cc1cc2c(=O)n3c(nc2s1)CCN(Cc1cnc(C(C)C)nc1)CC3", "INHIBITION": 43.7}
{"smiles": "O=C(NC1CCS(=O)(=O)C1)c1cn(C2CC2)c(=O)c2ccccc12", "note": "(stereo not drawn)", "INHIBITION": 43.9}
{"smiles": "O=C(Cn1cnc2ccsc2c1=O)NCCCc1nnc2ccccn12", "INHIBITION": 34.3}
{"smiles": "COc1nc2c(cc1C(=O)NCc1noc(Cc3cccs3)n1)CCC2", "INHIBITION": 24.7}
{"smiles": "Cc1cccc(CN2CCC(c3nccn3CC(N)=O)CC2)n1", "INHIBITION": 58.3}
{"smiles": "Cc1nc(N(C)CCN(C)C)c2cnn(C)c2n1", "INHIBITION": 29.2}
{"smiles": "Cc1ccc(-c2nc(CCNCc3ccncc3)co2)cc1", "INHIBITION": 49.6}
{"smiles": "O=C(c1ccncc1F)N1Cc2nc(CN3CCCCC3)oc2C1", "INHIBITION": 51.2}
{"smiles": "O=C(Nc1cnccn1)[C@@H]1C[C@H]2OCC[C@H]2N(Cc2ccsc2)C1", "INHIBITION": -38.9}
{"smiles": "O=C(Cc1ccsc1)N1CCN(CC2CC2)c2ncccc2C1", "INHIBITION": 29.4}
{"smiles": "CCc1ccc2c(c1)C(CCNC(=O)Cc1ccc(F)cc1)C(=O)N2", "note": "(stereo not drawn)", "INHIBITION": 53.6}
{"smiles": "COc1nc2cc(C)ccc2cc1CN(C)Cc1n[nH]c2c1CCCC2", "INHIBITION": 28.15}
{"smiles": "O=S(=O)(c1cccs1)N1CC[C@H](O)[C@@H]1Cc1ccncc1", "INHIBITION": 28.4}
{"smiles": "COCc1nc(C(=O)N2CCCC(n3nc(C)cc3C)C2)cs1", "note": "(stereo not drawn)", "INHIBITION": 25.1}
{"smiles": "Cc1cc(NC(=O)C2CCN(c3ncccc3C#N)CC2)no1", "INHIBITION": 50.1}
{"smiles": "CN(C)c1cc(CNC(=O)c2ccc(F)cc2)ccn1", "INHIBITION": -7.35}
{"smiles": "CNC(=O)[C@@H](CC(C)C)N1CCC[C@H]1C(=O)N(C)Cc1cccnc1", "INHIBITION": 45.1}
{"smiles": "COc1ccc(CNc2c(N3CCN(C(C)=O)CC3)c(=O)c2=O)cc1", "INHIBITION": 54}
{"smiles": "Cc1ncsc1CN(C)C(=O)CC1CCOc2ccccc21", "note": "(stereo not drawn)", "INHIBITION": -1.35}
{"smiles": "Cc1ccc(-c2cn[nH]c2C2CCCN(c3cc(N)ncn3)C2)cc1", "note": "(stereo not drawn)", "INHIBITION": 75.4}
{"smiles": "Cc1ccccc1C1(CNCc2cnc(N3CCOCC3)nc2)CC1", "INHIBITION": -5.22}
{"smiles": "CCn1cnc(NC(=O)NCC2CCS(=O)(=O)CC2)n1", "INHIBITION": 4.12}
{"smiles": "NC(=O)C1CCN(C(=O)c2ccn(-c3cccc(F)c3)n2)C1", "note": "(stereo not drawn)", "INHIBITION": 23.5}
{"smiles": "N#Cc1ncn(CC(=O)N2CCCC2c2cccs2)n1", "note": "(stereo not drawn)", "INHIBITION": 23.3}
{"smiles": "CN(C)CCNC(=O)C1Cc2nc(-c3ccsc3)sc2N1CC1CC1", "note": "(stereo not drawn)", "INHIBITION": -16.2}
{"smiles": "O=C(Nc1ccccc1)C1CCCN(c2cc(-n3cncn3)ncn2)C1", "note": "(stereo not drawn)", "INHIBITION": 50.2}
{"smiles": "CCN(Cc1ccc(O)c(C(=O)O)c1)CC1CCCO1", "note": "(stereo not drawn)", "INHIBITION": 42.3}
{"smiles": "N[C@H]1CN(S(=O)(=O)N2CCCC2)C[C@@H]1c1ccccc1", "INHIBITION": 44.2}
{"smiles": "CCS(=O)(=O)N1CCOC2(CCCN(c3ccc(C)nn3)C2)C1", "note": "(stereo not drawn)", "INHIBITION": 5.65}
{"smiles": "Cc1ccc(S(=O)(=O)N2C[C@@H]3C[C@@H](NC(=O)C(C)(C)C)[C@@H]3C2)cc1", "INHIBITION": 44.9}
{"smiles": "COc1cccc(-c2ccnc(C3CCNCC3)c2)c1", "INHIBITION": -23.8}
